Test results published in PubChem BioAssay AID2625 (National Center for Advancing Translational Sciences (NCATS), 2010).
Records with an inconclusive call do not appear. The source made the active and inactive calls. Calls come from the whole dose curve; as a rule, active = well fitted curve in the direction sought with a large enough effect; inconclusive = small, poorly fitted or top-dose-only effect, or effect the other way, or another doubt; inactive = no such curve, though single readings can be large or run the other way.

What follows are compounds tested against Pyruvate kinase PKLR (Homo sapiens) (UniProt P30613) (assay: Secondary LDH Assay for Activators of Human Liver Pyruvate Kinase: for Probe SAR). Conditions: purified hPK-L, LDH-coupled NADH fluorescence kinetic; series mostly up to 58.2 µM.
Chain of Pyruvate kinase PKLR (Homo sapiens) (P30613 whole entry, looked up): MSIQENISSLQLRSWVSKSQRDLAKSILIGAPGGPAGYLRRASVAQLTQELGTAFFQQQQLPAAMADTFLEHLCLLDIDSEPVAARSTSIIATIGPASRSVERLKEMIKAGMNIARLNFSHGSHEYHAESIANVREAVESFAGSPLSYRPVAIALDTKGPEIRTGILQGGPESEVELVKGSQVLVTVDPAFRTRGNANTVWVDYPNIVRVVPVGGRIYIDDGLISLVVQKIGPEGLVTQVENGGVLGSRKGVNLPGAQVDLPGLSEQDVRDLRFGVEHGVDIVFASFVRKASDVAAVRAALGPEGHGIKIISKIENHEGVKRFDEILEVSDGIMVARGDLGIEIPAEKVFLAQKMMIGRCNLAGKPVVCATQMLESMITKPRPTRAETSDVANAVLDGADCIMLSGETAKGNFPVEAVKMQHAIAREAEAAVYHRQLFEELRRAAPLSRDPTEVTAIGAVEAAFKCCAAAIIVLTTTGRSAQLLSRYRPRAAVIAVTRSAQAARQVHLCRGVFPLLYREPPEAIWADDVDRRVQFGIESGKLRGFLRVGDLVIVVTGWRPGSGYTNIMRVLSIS
Method in brief: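 Kinetic LDH-coupled read-out: NADH fluorescence loss followed every 30 s for 3–6 min gave initial rates. Reaction: 10 nM human liver PK, 0.1 mM PEP, 4 mM ADP, 0.2 mM NADH, 50 mM Tris-Cl pH 8.0; activation normalised to fructose-bis-phosphate.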

outcome, inactive:
COc1ccc(S(=O)(=O)Nc2ccc(C)c(C)c2)cc1
O=C1c2ccccc2C(=O)N1c1cc(=O)c2ccccc2[nH]1
Cc1cccc(OC2=NS(=O)(=O)c3ccccc32)c1
Cc1ccc(NS(=O)(=O)c2cc3c(cc2N2CCC2)NC(=O)CC3)cc1C
CC(C)Nc1cccc(S(=O)(=O)N2CCCN(S(=O)(=O)c3ccc4c(c3)OCCO4)CC2)c1
Cc1ccc(NS(=O)(=O)c2cc3c(cc2C)OCC(=O)N3)cc1C
